Bioassay records as filed in PubChem.
Sampled rows, rich in hits. Any-hit rate of the full collection: about 4.1%.
hgDAF-12 ag: hgDAF-12 agonism, primary luciferase screen; HEK293 GAL4-hgDAF12 UAS-luciferase reporter, agonist luminescence; normalized to butyrate control; activation, % at 6.8 µM; hit rate 1.8% among 370,000; AID 687014;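 active = activation above a cutoff set at the mean of all screened compounds plus 3 SD, cut at about 10% in these data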
DAX1 inh-1: inhibitors of human orphan nuclear receptor DAX1 (NR0B1); inhibition, % at 6.75 µM; hit rate 0.99% among 340,000; HEK293 Gal4-DAX1 luciferase reporter, luminescence; AID 504766; P51843;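 active = inhibition above the mean over all tested compounds plus 3 SD, cut at about 4.2% in these data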;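 also: inhibition shows as a rise in luminescence from relieved DAX1 repression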
Target sequence (P51843 207-470 limits assumed): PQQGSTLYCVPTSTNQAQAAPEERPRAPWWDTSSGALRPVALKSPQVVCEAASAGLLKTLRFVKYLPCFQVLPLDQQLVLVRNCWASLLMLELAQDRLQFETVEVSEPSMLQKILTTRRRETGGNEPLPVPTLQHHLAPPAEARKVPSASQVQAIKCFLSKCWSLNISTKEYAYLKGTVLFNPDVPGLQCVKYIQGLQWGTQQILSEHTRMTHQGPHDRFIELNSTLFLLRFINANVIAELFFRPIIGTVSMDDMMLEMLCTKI
ssDAF12 agonist: S. stercoralis DAF-12 activation, primary screen | HEK293 ssDAF-12/GRIP1 lit1-tk-luc reporter, luminescence; % of 3 µM dafachronic acid response | activation, % at 6.8 µM | hit rate 1% among 370,000 | AID 652126;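 active = activation above the mean over all tested compounds plus 3 SD, cut at about 0.9% in these data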
DAX1 inh-2: DAX1 (NR0B1) inhibition, primary screen; HEK293T StAR-luciferase reporter, SF-1/DAX-1 repression relief; inhibition, % at 6.8 µM; hit rate 1.1% among 370,000; AID 652010;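 active = inhibition above the mean over all tested compounds plus 3 SD, cut at about 3.6% in these data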;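 also: higher inhibition means more luminescence from relief of DAX-1 repression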
hcDAF-12 act: H. contortus DAF-12 activation, primary screen. HEK293 hcDAF-12 lit1-tk-luc reporter, luminescence; 0% DMSO, 100% Δ7-dafachronic acid. hit rate 1.4% among 370,000. activation, % at 6.8 µM. AID 652067;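 active = activation above the mean of all tested compounds plus 3 SD, cut at about 5.5% in these data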
Hits are given with their value.

`Cc1cccc(C(=O)O/N=C(\N)c2ccc(Br)cc2)c1` gave hgDAF-12 ag inactive, DAX1 inh-1 inactive, ssDAF12 agonist inactive, DAX1 inh-2 inactive and hcDAF-12 act 6.1.
CCCCOC(=O)CCN1C(=O)/C(=C/c2ccccc2)SC1=S was read as hgDAF-12 ag inactive, ssDAF12 agonist inactive and hcDAF-12 act inactive.
Screening CCOc1ccc(CCNC(=O)Cc2ccccc2)cc1OCC returned hgDAF-12 ag inactive, ssDAF12 agonist inactive and hcDAF-12 act inactive.
For CCN1CCCC1CNS(=O)(=O)c1ccc(F)c(Cl)c1 (stereo not given) the results were hgDAF-12 ag inactive, DAX1 inh-1 4.4, ssDAF12 agonist inactive, DAX1 inh-2 inactive and hcDAF-12 act inactive.
For CN(Cc1ccccc1F)C(=O)C1CCCN(c2ncccn2)C1 (stereo not given) the results were hgDAF-12 ag inactive, ssDAF12 agonist inactive, DAX1 inh-2 inactive and hcDAF-12 act inactive.
Screening CCOc1ccc(N(CC(=O)N2CCCCCC2)S(=O)(=O)c2ccc(C)cc2)cc1 returned hgDAF-12 ag inactive, DAX1 inh-1 inactive, ssDAF12 agonist inactive, DAX1 inh-2 inactive and hcDAF-12 act inactive.
CN(c1ccc(OCC(=O)OCC(=O)c2c(N)n(C)c(=O)n(C)c2=O)cc1)S(=O)(=O)c1ccc2ccccc2c1 was read as hgDAF-12 ag inactive, DAX1 inh-1 inactive, ssDAF12 agonist inactive, DAX1 inh-2 inactive and hcDAF-12 act inactive.
`CCCC1CCC2(CC1)CCC2OC(=S)Nc1ccc(Cl)cc1` (stereo not given) gave hgDAF-12 ag inactive, ssDAF12 agonist inactive and hcDAF-12 act inactive.
`COC(=O)[C@]12C[C@H](CC(=O)NCc3cccc(C(F)(F)F)c3)C(=O)N(CCC3=CCCCC3)C1=C[C@H](C(C)C)O[C@@H]2C1CC1` gave hgDAF-12 ag inactive, ssDAF12 agonist inactive, DAX1 inh-2 inactive and hcDAF-12 act inactive.
`COc1cccc(OCc2ccc(Cn3nc(NC(=O)NCCc4ccc(OC)c(OC)c4)c4ccccc43)cc2)c1` gave hgDAF-12 ag inactive, ssDAF12 agonist 2.2, DAX1 inh-2 inactive and hcDAF-12 act 5.8.
`O=C(CSc1nnc(-c2ccccn2)n1-c1ccc(Cl)cc1)Nc1ccc2c(c1)OCCO2` gave hgDAF-12 ag inactive, ssDAF12 agonist inactive, DAX1 inh-2 inactive and hcDAF-12 act inactive.
`COc1cccc2c1OC1(CCN(C(C)C)CC1)N1N=C(c3cccnc3)CC21` (stereo not given) gave hgDAF-12 ag inactive, DAX1 inh-1 6.8, ssDAF12 agonist inactive, DAX1 inh-2 inactive and hcDAF-12 act inactive.
Cc1ccc(NC(=O)c2ccc3nccnc3c2)c(C)c1 was read as hgDAF-12 ag 12, DAX1 inh-1 inactive, ssDAF12 agonist inactive, DAX1 inh-2 inactive and hcDAF-12 act inactive.
Screening Cc1ccccc1NC(=O)NCCN1C(=O)C2C3C=CC(C3)C2C1=O (stereo not given) returned hgDAF-12 ag inactive, DAX1 inh-1 4.7, ssDAF12 agonist inactive, DAX1 inh-2 inactive and hcDAF-12 act inactive.
For CC1(c2nnnn2-c2ccc3c(c2)OCCO3)CSCC(=O)N1CCc1c[nH]c2ccccc12 (stereo not given) the results were hgDAF-12 ag inactive, ssDAF12 agonist inactive, DAX1 inh-2 inactive and hcDAF-12 act inactive.
For Cc1cc2nc(-c3cccc(Cl)c3)c(CC3CCCCC3)n2c(C)c1Br the results were hgDAF-12 ag inactive, ssDAF12 agonist inactive, DAX1 inh-2 inactive and hcDAF-12 act inactive.
Screening COC(=O)CNC(=O)c1cc(OC)cc(OC)c1 returned hgDAF-12 ag inactive, DAX1 inh-1 inactive, ssDAF12 agonist inactive, DAX1 inh-2 3.8 and hcDAF-12 act inactive.
COC(=O)C1CN(C2CCCC2)CCS(=O)(=O)N1Cc1cn(Cc2ccc(OC)cc2)nn1 (stereo not given) was read as hgDAF-12 ag inactive, ssDAF12 agonist inactive, DAX1 inh-2 inactive and hcDAF-12 act inactive.
Screening O=C(NC1CCCCC1)c1cc(-c2ccc(O)cc2)on1 returned hgDAF-12 ag inactive, DAX1 inh-1 inactive, ssDAF12 agonist inactive, DAX1 inh-2 inactive and hcDAF-12 act inactive.
C=CCN1C(C(=O)OC)CN(Cc2cn(Cc3ccc(C)cc3)nn2)CCS1(=O)=O (stereo not given) was read as hgDAF-12 ag inactive, ssDAF12 agonist inactive, DAX1 inh-2 inactive and hcDAF-12 act inactive.
COC(=O)c1c(-c2ccc(C)cc2)csc1NC(=O)c1c(-c2ccccc2)noc1C was read as hgDAF-12 ag inactive, ssDAF12 agonist inactive, DAX1 inh-2 inactive and hcDAF-12 act inactive.
`CC1(C)CC(=O)N(Cc2ccccc2)C(=O)C1` gave hgDAF-12 ag inactive, DAX1 inh-1 4.5, ssDAF12 agonist inactive, DAX1 inh-2 inactive and hcDAF-12 act inactive.
`N#C/C(=N\Nc1cccc(F)c1)C(=O)C1CC1` gave hgDAF-12 ag inactive, DAX1 inh-1 inactive, ssDAF12 agonist inactive, DAX1 inh-2 inactive and hcDAF-12 act inactive.
Screening Cc1cc(C)n2cc(CSc3nc4ccccc4s3)nc2n1 returned hgDAF-12 ag inactive, DAX1 inh-1 inactive, ssDAF12 agonist inactive, DAX1 inh-2 inactive and hcDAF-12 act 5.7.
For COc1ccccc1CNC(=O)C/C(C)=N/NC(=O)Cc1ccc(Cl)cc1 the results were hgDAF-12 ag inactive, DAX1 inh-1 inactive, ssDAF12 agonist inactive, DAX1 inh-2 inactive and hcDAF-12 act inactive.
COc1cccc(CC(=O)N2CCN(C(=O)C(=O)c3ccc(OC)c(OC)c3)CC2)c1 was read as hgDAF-12 ag inactive, ssDAF12 agonist inactive, DAX1 inh-2 inactive and hcDAF-12 act inactive.
Screening N#Cc1ccc(-c2nc3c4ccccc4ccn3c2Cc2ccsc2)cc1 returned hgDAF-12 ag inactive, ssDAF12 agonist 1.5, DAX1 inh-2 inactive and hcDAF-12 act inactive.
`NC(=O)CSc1nc(C2CC2)nc2sc3c(c12)CCCC3` gave hgDAF-12 ag 12, DAX1 inh-1 5.6, ssDAF12 agonist inactive, DAX1 inh-2 inactive and hcDAF-12 act inactive.
Screening COc1ccc(C(=O)NCCc2c[nH]c3ccccc23)cc1 returned hgDAF-12 ag inactive, DAX1 inh-1 inactive, ssDAF12 agonist inactive, DAX1 inh-2 inactive and hcDAF-12 act inactive.
For Cc1ccc(S(=O)(=O)CCC(=O)Nc2cccc([N+](=O)[O-])c2)cc1 the results were hgDAF-12 ag inactive, DAX1 inh-1 7.3, ssDAF12 agonist inactive, DAX1 inh-2 inactive and hcDAF-12 act inactive.
`CN1C(=O)[C@@](O)(c2cccn2C)c2cc(Cl)ccc21` gave hgDAF-12 ag inactive, ssDAF12 agonist 0.9, DAX1 inh-2 inactive and hcDAF-12 act inactive.
`Nc1nc(CN2CCCCCC2)nc(Nc2ccccc2)n1` gave hgDAF-12 ag inactive, DAX1 inh-1 inactive, ssDAF12 agonist inactive, DAX1 inh-2 inactive and hcDAF-12 act inactive.
For CSc1ccccc1OCc1cc(C(=O)N2CCCC2c2nonc2C)no1 (stereo not given) the results were hgDAF-12 ag 12.8, DAX1 inh-1 inactive, ssDAF12 agonist inactive, DAX1 inh-2 inactive and hcDAF-12 act 5.9.
For O=C1NCC(CN(c2ccccc2)c2ccccc2)O1 (stereo not given) the results were hgDAF-12 ag inactive, DAX1 inh-1 6.7, ssDAF12 agonist inactive, DAX1 inh-2 inactive and hcDAF-12 act inactive.
